Source: PubChem BioAssay (NCATS)
Several values for one entry are separate records, joined by “and”; a condition that tells them apart may be missing. Equal entries are not always repeated. Inconclusive results are not listed. Activity calls are given as the source filed them. Unless noted, calls come from the whole dose curve; as a rule, active = well fitted curve in the direction sought with a large enough effect; inconclusive = small, poorly fitted or top-dose-only effect, or another doubt; inactive = no such curve, though single readings can be large; an effect the other way counts as inactive or inconclusive.

Experiments:
[1] = target: Cytochrome P450 2C9 (Homo sapiens) (UniProt P11712); experiment: Cytochrome P450 family 2 subfamily C member 9 (CYP2C9) small molecule antagonists: luciferase biochemical (cell-free) qHTS assay (AID 1645842; active = well fitted curve in the direction sought with a large enough effect in the repeat runs; an effect the other way counts as inactive or inconclusive; note: nearly all actives have a fitted effect of over 55% in size); conditions: P450-Glo CYP2C9 enzyme assay, luciferin luminescence; series mostly up to 57.4 µM
Chain of Cytochrome P450 2C9 (Homo sapiens) (P11712 whole entry, looked up): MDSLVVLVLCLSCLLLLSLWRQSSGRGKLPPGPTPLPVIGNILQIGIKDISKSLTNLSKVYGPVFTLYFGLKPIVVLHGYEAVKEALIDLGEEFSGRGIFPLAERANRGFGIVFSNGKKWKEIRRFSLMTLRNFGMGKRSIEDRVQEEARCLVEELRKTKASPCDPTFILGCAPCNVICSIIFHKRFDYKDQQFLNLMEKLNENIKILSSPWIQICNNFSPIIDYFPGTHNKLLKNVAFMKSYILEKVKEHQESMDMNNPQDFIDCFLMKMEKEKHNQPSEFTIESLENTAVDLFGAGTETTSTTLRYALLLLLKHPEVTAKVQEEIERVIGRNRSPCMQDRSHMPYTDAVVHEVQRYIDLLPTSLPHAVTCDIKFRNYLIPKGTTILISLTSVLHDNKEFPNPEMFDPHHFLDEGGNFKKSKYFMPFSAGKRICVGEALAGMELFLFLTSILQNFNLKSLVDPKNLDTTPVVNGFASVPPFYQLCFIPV
In short: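 P450-Glo CYP2C9 system: proluciferin substrate with enzyme in mix containing 0.4% BSA, 10 min at room temperature, then NADPH regeneration solution added and incubated 1 h at 37C. Detection reagent stopped reaction; luminescence read after 20 min as RLU.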

[2] = Primary qHTS for inhibitors of nuclear receptor binding SET domain protein 2 (NSD2) in an isogenic RCH-ACV NSD2 p.E1099K mutant (9B) (AID 1645876); conditions: RCH-ACV NSD2 E1099K (9B) viability, CellTiter-Glo, 72 h; series mostly up to 44.9 µM; note: nearly all actives have a fitted effect of over 70% in size
[3] = Primary qHTS for inhibitors of nuclear receptor binding SET domain protein 2 (NSD2) in an RCH-ACV wild type WT cells (2C) (AID 1645877); conditions: RCH-ACV (leukaemia line) NSD2 WT (2C) viability, CellTiter-Glo, 72 h; series mostly up to 44.9 µM; note: nearly all actives have a fitted effect of over 70% in size
Potency is the fitted concentration of half-maximal effect.

SMILES | Potency [1] | Potency [2] | Potency [3]
COC(=O)c1ccc2c(c1)[nH]c1ncnc(NCCCN3CCCCC3)c12 | inactive | 16.3 µM (active) | 16.3 µM (active)
Cc1ccc(C2(C(=O)N3CCC(n4nc(-c5ccccc5)oc4=O)CC3)CC2)cc1 | 0.756 µM (active) | inactive | inactive
COc1ccc(C2(CNC(=O)c3ccc(NC(=O)c4ccco4)cc3)CCOCC2)cc1 | inactive | inactive | inactive
CN(C)CCN(Cc1ccccc1)C(=O)c1cc(-c2ccc(F)cc2)n2nc(C(C)(C)C)cc2n1 | 16.9 µM (active) | 3.25 µM (active) | 2.9 µM (active)
CCOC(=O)c1cnn(-c2ccccc2)c1NC(=O)c1cc2nc(-c3ccco3)cc(C(F)(F)Cl)n2n1 | 3.38 µM (active) | inactive | inactive
Cc1cc(Nc2nc(-c3ccccc3)nc3ccccc23)n[nH]1 | 10.7 µM (active) | 2.9 µM (active) | 3.25 µM (active)
Fc1ccc(-c2nc(C3CCNCC3)sc2-c2ccnc(NC3CC3)n2)cc1 | 16.9 µM (active) | 8.17 µM (active) | 6.49 µM (active)
CC(C)(C)Oc1ccc(OCC2Cc3ccccc3CN2C(=O)c2cccc3ccccc23)cc1 (configuration not stated) | 1.69 µM (active) | inactive | inactive
Cc1cc(-c2cc(OC(=O)c3ccccc3)ccc2Cl)cc2nnc(Nc3ccc(OCCN4CCCC4)cc3)nc12 | inactive | 12.9 µM (active) | 7.96 µM (active)
CNc1cc2[nH]c(=O)n(-c3ccc(NC(=O)NS(=O)(=O)c4ccc(Cl)s4)cc3)c(=O)c2cc1F | inactive | inactive | inactive
C[C@H]1[C@H](/C=C/c2ccc(-c3ccccc3C#N)cn2)[C@@H]2[C@@H](C)OC(=O)[C@@H]2C[C@@H]1C | inactive | 14.5 µM (active) | 10.3 µM (active)
C[C@@H](Nc1ncnc2[nH]c(-c3ccc(O)cc3)cc12)c1ccccc1 | 1.2 µM (active) | 5.78 µM (active) and 11.8 µM (active) | 5.78 µM (active) and 10.5 µM (active)
CC(=O)NC(C)c1cnc(-c2cnc(Oc3ccc(OC(C)C)cc3)s2)s1 (configuration not stated) | 9.52 µM (active) | 10.3 µM (active) | 8.17 µM (active)
O=C(Nc1ccc(Cl)cc1)C1CCCN(C(=O)c2cccc(-c3ccco3)c2)C1 (configuration not stated) | 15.1 µM (active) | 14.5 µM (active) | 23 µM (active)
COc1ccc(-c2cnc3c(-c4cccc5ncccc45)cnn3c2)cc1 | 12 µM (active) | inactive | inactive
Oc1cccc(-c2c3nc(c(-c4cccc(O)c4)c4ccc([nH]4)c(-c4cccc(O)c4)c4nc(c(-c5cccc(O)c5)c5ccc2[nH]5)CC4)C=C3)c1 | 11 µM (active) | 8.41 µM (active) | 8.41 µM (active)
CCNC(=O)c1noc(-c2cc(Cl)c(O)cc2O)c1-c1ccc(OC)cc1 | 3.38 µM (active) | 0.129 µM (active) | 0.115 µM (active)
OC(c1ccc(-c2ccc(CN3CCN(Cc4ccncc4)CC3)cc2)c(F)c1)(C(F)(F)F)C(F)(F)F | 1.34 µM (active) | inactive | inactive
O=C(NCCO)c1cccc(-c2cc(Nc3ccc(OC(F)(F)F)cc3)ncn2)c1 | 21.3 µM (active) | 18.3 µM (active) | 18.3 µM (active)
COc1cc(N2CCC(O)CC2)ccc1Nc1nc(Nc2ccccc2S(=O)(=O)C(C)C)c2[nH]cnc2n1 | 15.1 µM (active) | 5.78 µM (active) | 4.09 µM (active)

SMILES | Potency [1] | Potency [2] | Potency [3]
CCCC(CCC)C(=O)Nc1ccn([C@@H]2O[C@H](CO)[C@@H](O)C2(F)F)c(=O)n1 | 8.49 µM (active) | 1.48 µM (active) | 0.934 µM (active)
CCCCC1CCN(CCCN2C(=O)CCc3ccccc32)CC1 | inactive | 20.5 µM (active) | 11.5 µM (active)
Cc1nc(Nc2cnn(C3CCNCC3)c2)nc2c1N(C)C(=O)c1cc3ccccc3cc1N2C | 1.07 µM (active) | 5.15 µM (active) | 2.05 µM (active)
CNC(C)C(=O)NC(C(=O)N1CCCC1C(=O)Nc1snnc1-c1ccccc1)C1CCCCC1 (configuration not stated) | inactive | inactive | inactive
CC(C)CCNC(=O)c1ccc2c(c1)nc(Nc1n[nH]c3ccc(-c4ccccc4OC(F)(F)F)cc13)n2C1CCC(O)CC1 (configuration not stated) | 9.52 µM (active) | 10.3 µM (active) | 14.5 µM (active)
COCC(=O)NC/C=C/c1ccc2ncnc(Nc3ccc(Oc4ccc(C)nc4)c(C)c3)c2c1 | 8.49 µM (active) | 20.5 µM (active) | 16.3 µM (active)
N#CC(CCCN1CCC(O)(c2ccc(Cl)cc2)CC1)(c1ccccc1)c1ccccc1 | 23.9 µM (active) | 5.15 µM (active) | 6.49 µM (active)
C#CC(=O)N(c1ccc(OC)cc1OC)C(C(=O)NCC(=O)OCC)c1cccs1 (configuration not stated) | 12 µM (active) | 0.183 µM (active) | 0.0649 µM (active)
NC(=O)N1CCC(CC(=O)N2CCC(C3c4ncc(Br)cc4CCc4cc(Cl)cc(Br)c43)CC2)CC1 (configuration not stated) | 12 µM (active) | 7.28 µM (active) | 6.49 µM (active)
NCC1CCN(c2nccc(-c3ccc4ccccc4c3)n2)CC1 | 0.849 µM (active) | 1.86 µM (active) | 1.18 µM (active)
O=C(Nc1ccc(Cl)cc1)c1ccccc1NCc1ccncc1 | 0.0379 µM (active) | 10.3 µM (active) | 18.3 µM (active)
C[C@@H](N[C@H]1CCCC[C@@H]1NC(=O)c1ccc(Cl)cc1)c1cccc2ccccc12 | 12 µM (active) | 14.5 µM (active) | 9.16 µM (active)
Cc1cc(-c2cnc(N)c3c(-c4ccc5scnc5c4)csc23)n(C)n1 | 10.7 µM (active) | 4.59 µM (active) | 5.78 µM (active)
O=C(COc1ccc2ccccc2c1Br)Nc1cccnc1 | 8.49 µM (active) | inactive | inactive
C[C@@H](NC(=O)C(=O)c1c[nH]c2ccc([N+](=O)[O-])cc12)c1ccccc1 | inactive | inactive | inactive
CCOC(=O)N1CCC(N2CCC[C@@H](NC(=O)c3ccccc3C)C2)CC1 | inactive | inactive | inactive
O=C(NCCCn1ccnc1)c1cc(-c2ccco2)on1 | 9.52 µM (active) | 14.5 µM (active) | 10.3 µM (active)
CCOc1ccc(S(=O)(=O)N2CCCCCC2)c2ccccc12 | 7.56 µM (active) | inactive | inactive
CCOc1cc(C(C)(C)C)ccc1C1=N[C@@](C)(c2ccc(Cl)cc2)[C@@](C)(c2ccc(Cl)cc2)N1C(=O)N1CCN(CC(=O)N2CCOCC2)CC1 | 21.3 µM (active) | 1.03 µM (active) | 1.03 µM (active)
O=C(N[C@H]1CCC[C@H](CO)C1)C1CCN(c2nc3cc(Cl)c(-c4ccc(Cl)cc4)cc3o2)CC1 | inactive | 20.5 µM (active) | 16.3 µM (active)

SMILES | Potency [1] | Potency [2] | Potency [3]
COc1cc2nc(C3CC3)nc(N3CCN(c4ccccc4OC)CC3)c2cc1OC | 13.5 µM (active) | 16.3 µM (active) | 12.9 µM (active)
COc1ccc(C(=O)Nc2c(Cl)cncc2Cl)cc1OC1CCCC1 | 6.74 µM (active) | inactive | inactive
CCC(C)CNCC(=O)N1CCc2sccc2C1COc1cccc(C)c1 (configuration not stated) | 13.5 µM (active) | 16.3 µM (active) | 20.5 µM (active)
COc1ccccc1N1CCN(CC(C(=O)NC(C)(C)C)c2ccccc2)CC1 (configuration not stated) | 12 µM (active) | inactive | inactive
Cc1c(C(=O)Nc2ccc(N3CCC(N4CCOCC4)CC3)c(C#N)c2)cnn1-c1ccc(Cl)cc1 | 2.13 µM (active) | 0.23 µM (active) | 0.23 µM (active)
CN(C)CCN(Cc1ccc(-c2ccc(CNCCc3ccccc3)cc2)cc1)C(=O)CCC1CCCC1 | 19 µM (active) | 2.58 µM (active) | 2.3 µM (active)
CN1CCC(c2cn(C)c3ccc(OS(=O)(=O)c4c(F)cccc4F)cc23)CC1 | 9.52 µM (active) | 18.3 µM (active) | 23 µM (active)
Cc1cc2sc(NC(=O)Cc3ccccc3)nc2cc1Cl | inactive | inactive | inactive
Cc1cc(N2CCN(C(=O)Oc3ccc(-c4ccccc4)cn3)CC2)c2ccccc2n1 | 26.8 µM (active) | 12.9 µM (active) | 12.9 µM (active)
CCOC(=O)c1ccc(OCCC2CCN(c3ccc(C)nn3)CC2)cc1 | 19 µM (active) | inactive | inactive
CC1(C(=O)Nc2ccc(F)nc2)CCCN1c1nc(Nc2cc(C3CC3)[nH]n2)c2cccn2n1 (configuration not stated) | 10.7 µM (active) | 1.29 µM (active) | 0.649 µM (active)
CCC(C)CNCC(=O)N1CCC2SC=CC2C1COc1cccc(C)c1 (configuration not stated) | 12 µM (active) | 23 µM (active) | 18.3 µM (active)
Cc1ccc(F)cc1S(=O)(=O)N[C@@H]1CCN(Cc2ccc(OC(C)C)cc2)C1 | 6.01 µM (active) | 16.3 µM (active) | 18.3 µM (active)
O=C(c1ccc(OC(F)F)c(C#Cc2ccccn2)c1)N1Cc2cccnc2C1 | inactive | inactive | inactive
O=S(=O)(Nc1ccccc1N1CCCCC1)c1ccc(Cl)s1 | 5.35 µM (active) | inactive | inactive
CCc1ccccc1OC[C@@H](O)CN[C@H]1CCCc2ccccc21 | inactive | 16.3 µM (active) | 10.3 µM (active)
CCOC(=O)C1(CCOc2ccccc2)CCN(Cc2ccc(O)c(Cl)c2)CC1 | 6.01 µM (active) | 23 µM (active) | 23 µM (active)
O=C(NNc1nc2cc(F)ccc2n2cccc12)c1cnccn1 | inactive | 0.817 µM (active) | 0.916 µM (active)
Cn1c(=O)c(F)c(Nc2ccc(I)cc2F)c2c(=O)n(CC(O)CO)cnc21 (configuration not stated) | 9.52 µM (active) | 23 µM (active) | 23.1 µM (active)
